Assay results taken from PubChem BioAssay (Tox21).
A number with no mark means an inactive call. Inconclusive results are not listed. Entries that show only a call come without a potency. The source made the active and inactive calls. Unless noted, the call rests on the fitted dose curve; in most records, active means well fitted curve in the direction sought with a large enough effect in the repeat runs; inconclusive means weak or mixed curves; inactive means no such curve, though single readings can be large; an effect the other way counts as inactive or inconclusive.

Assays:
[1] = qHTS assay to identify small molecule antagonists of the estrogen related receptor (ERR) signaling pathway from Tox21 library - cell viability counter screen (AID 1224834); further: nearly all actives have a fitted effect of over 30% in size; further: potency means the concentration at half of the fitted maximal effect
Method in brief: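 ERR cells, 2,000/well; 6 h settle at 37 C/5% CO2; pin-tool compound transfer in DMSO; 17.5 h at 37 C; CellTiter-Fluor, 30 min; fluorescence intensity.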

[2] = target: Luciferin 4-monooxygenase (Photinus pyralis) (UniProt P08659); test: qHTS assay to identify small molecule inhibitors of firefly luciferase (AID 1224835); further: nearly all actives have a fitted effect of over 25% in size; further: potency means the concentration at half of the fitted maximal effect
Method in brief: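 Biochemical qHTS: compounds run as interplate titrations against purified firefly enzyme, with D-luciferin and ATP each at its KM concentration. Light output recorded by CCD imaging.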

[3] = qHTS assay to identify small molecule agonists of the constitutive androstane receptor (CAR) signaling pathway - cell viability counter screen (AID 1224836); further: series mostly up to about 92 µM; nearly all actives have a fitted effect of over 45% in size
Method in brief: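 Double-stable HepG2 hepatoma cells (hCAR plus CYP2B6-2.2kb) are treated for 23 h at 37 C with test compounds in 15-point concentration series. PK11195 at 0.75 uM final is co-added. Cell viability is quantified by CellTiter-Fluor.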

[4] = qHTS assay to identify small molecule antagonists of the constitutive androstane receptor (CAR) signaling pathway - cell viability counter screen (AID 1224837); further: series mostly up to about 92 µM; nearly all actives have a fitted effect of over 45% in size
Method in brief: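 Viability was measured with CellTiter-Fluor in a HepG2 line carrying stably transfected hCAR and a CYP2B6-2.2kb construct. Cells were exposed for 23 hr at 37 C to 15 compound concentrations with 50 nM CITCO as agonist.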

[5] = qHTS assay to identify small molecule antagonists of the estrogen related receptor signaling pathway with the pleiotropic PPARgamma coactivator (PGC) from Tox21 10K library - cell viability counter screen (AID 1224840; active means well fitted cell-killing curve with a large enough effect in the repeat runs, not every such curve was filed as active; further: nearly all actives have a fitted effect of over 40% in size)
Method in brief: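 Multiplexed viability counter screen in the PGC/ERR cell line: cells treated with DMSO-dissolved compounds for 17.5 hours at 37 C, then viability measured as CellTiter-Fluor fluorescence.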

[6] = qHTS assay to identify small molecule agonists of the hypoxia (HIF-1) signaling pathway - cell viability counter screen (AID 1224844; calls by dose curve; further: nearly all actives have a fitted effect of over 50% in size; further: potency means the concentration at half of the fitted maximal effect)
Method in brief: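 Cytotoxicity was measured in parallel with the HRE-driven beta-lactamase readout: after 17 hrs of compound exposure at 37C, HRE-bla ME-180 cells received CellTiter-Glo and luminescence was recorded 30 min later.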

[7] = qHTS assay to identify small molecule agonists of H2AX (AID 1224845; active means well fitted activation curve with a large enough effect in the signal ratio in the repeat runs, not every such curve was filed as active; the % refers to the signal ratio)
Method in brief: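 Wild-type CHO-K1 cells, plated overnight, exposed 3hr at 37C to 15 concentrations (0.76% DMSO final). Lysed, then HTRF anti-pH2AX (S139) cryptate and anti-H2AX-d2 antibodies, 24 hr room temperature; 665/620 nm emission read.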

[8] = qHTS assay to identify small molecule agonists of the hypoxia (HIF-1) signaling pathway (AID 1224846; active means well fitted activation curve with a large enough effect in the signal ratio in the repeat runs, not every such curve was filed as active; the % refers to the signal ratio)
Method in brief: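 Compounds from the Tox21 10K library, dissolved in DMSO, are tested for induction of a hypoxia response element–controlled beta-lactamase reporter in ME-180 cells. Exposure lasts 17 hrs at 37C after a 5 hr settling period, followed by CCF4-AM FRET substrate.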

[9] = qHTS assay to identify small molecule agonists of H2AX - cell viability counter screen (AID 1224847; calls by dose curve; further: top concentration of the series differs between compounds; nearly all actives have a fitted effect of over 30% in size)
Method in brief: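 For this counter screen, overnight-attached CHO-K1 cells received test compounds (15 concentrations, 0.76% DMSO final); 3 hr later at 37C, CellTiter-Glo reagent was added and luminescence recorded after 30 min at room temperature.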

[10] = qHTS RealTime-Glo MT Cell Viability Assay in HepG2 cells - 24 hour (AID 1224867); further: nearly all actives have a fitted effect of over 50% in size
Method in brief: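 Cell number in HepG2 cultures estimated from NanoLuc luminescence generated by metabolic reduction of a prosubstrate by living cells. The homogeneous, nonlytic format allowed repeated reads at 0, 8, 16, 24, 32 and 40 h of compound exposure.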

[11] = qHTS RealTime-Glo MT Cell Viability Assay in HEK293 cells - 32 hour (AID 1224868); further: nearly all actives have a fitted effect of over 50% in size; further: potency means the concentration at half of the fitted maximal effect
Method in brief: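 Homogeneous bioluminescent viability format in HEK293 cells (600 cells/well). Following 5 h at 37 C/5% CO2, 23 nL compound was pintooled; the signal was measured repeatedly during 40 h incubation.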

[12] = A CellTox Green Cytotoxicity Assay to monitor cytotoxicity in HEK293 cells - 0 hour (AID 1224869); further: nearly all actives have a fitted effect of over 50% in size
Method in brief: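 Cells (HEK293, 600/well) and dye reagent are dispensed together. After 5 h at 37 C, 23 nL compound is pinned in. Plates stay at 37 C for 40 h with fluorescence read at 0h, 8h, 16h, 24h, 32h and 40h.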

[13] = target: Thyrotropin receptor (Homo sapiens) (UniProt P16473); test: qHTS assay to identify small molecule agonists of the thyroid stimulating hormone receptor (TSHR) signaling pathway (AID 1224843; calls by dose curve; further: nearly all actives have a fitted effect of over 45% in size)
Method in brief: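 Agonist-mode screen: TSHR HEK293 cells received test chemicals for half an hour at room temperature, then HTRF cAMP detection reagents for one hour prior to fluorescence measurement. Each chemical ran as a 15-concentration series, triplicated.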

[14] = target: Nuclear receptor subfamily 1 group I member 3 (Homo sapiens) (UniProt Q14994); test: qHTS assay to identify small molecule antagonists of the constitutive androstane receptor (CAR) signaling pathway (AID 1224838);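 further: HepG2 cells stably expressing hCAR with CYP2B6 luciferase reporter stimulated by CITCO; nearly all actives have a fitted effect of over 40% in size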
Method in brief: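 Antagonist mode used CITCO at a final 50 nM to activate CAR in human hepatoma HepG2 cells carrying stable hCAR and a 2.2 kb CYP2B6 promoter-luciferase construct. Compounds were tested at 15 concentrations over 24 h, with luminescence as the end point.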

[15] = target: Nuclear receptor subfamily 1 group I member 3 (Homo sapiens) (UniProt Q14994); test: qHTS assay to identify small molecule agonists of the constitutive androstane receptor (CAR) signaling pathway (AID 1224839); further: series mostly up to about 92 µM; nearly all actives have a fitted effect of over 15% in size
Method in brief: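 Readout: firefly luciferase luminescence via ONE-Glo. System: HepG2 double-stable for hCAR and CYP2B6-2.2kb. Conditions: 15-point compound titration, PK11195 at 0.75 uM final, 24 h incubation.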

[16] = qHTS assay to identify small molecule antagonists of the estrogen related receptor signaling pathway with the pleiotropic PPARgamma coactivator (PGC) from Tox21 10K library (AID 1224841; call rule not given here)
Method in brief: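 Steps: plate 2,000 PGC/ERR cells per well; incubate 6 h at 37 C with 5% CO2; transfer compounds from DMSO stocks by pin tool; incubate 18 h at 37 C; add One-Glo; measure luminescence 30 min later.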

[17] = qHTS assay to identify small molecule agonists of the estrogen related receptor signaling pathway with the pleiotropic PPARgamma coactivator (PGC) from Tox21 10K library (AID 1224842); further: nearly all actives have a fitted effect of over 15% in size
Method in brief: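 PGC/ERR reporter cell line, 2,000 cells per well, incubated 6 h at 37 C before 23 nL compound in DMSO was added. After 18 h at 37 C, One-Glo luminescence read following 30 min at room temperature.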

[18] = qHTS assay to identify small molecule antagonists of the estrogen related receptor (ERR) signaling pathway from Tox21 library (AID 1224848)
Method in brief: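 Quantitative high-throughput format: ERR reporter cells (2,000/well) pre-incubated 6 h, treated 18 h at 37 C with compounds in DMSO alongside positive and negative controls, then read by ONE-Glo luminescence.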

Sequence of Luciferin 4-monooxygenase (Photinus pyralis) (P08659 whole entry, looked up): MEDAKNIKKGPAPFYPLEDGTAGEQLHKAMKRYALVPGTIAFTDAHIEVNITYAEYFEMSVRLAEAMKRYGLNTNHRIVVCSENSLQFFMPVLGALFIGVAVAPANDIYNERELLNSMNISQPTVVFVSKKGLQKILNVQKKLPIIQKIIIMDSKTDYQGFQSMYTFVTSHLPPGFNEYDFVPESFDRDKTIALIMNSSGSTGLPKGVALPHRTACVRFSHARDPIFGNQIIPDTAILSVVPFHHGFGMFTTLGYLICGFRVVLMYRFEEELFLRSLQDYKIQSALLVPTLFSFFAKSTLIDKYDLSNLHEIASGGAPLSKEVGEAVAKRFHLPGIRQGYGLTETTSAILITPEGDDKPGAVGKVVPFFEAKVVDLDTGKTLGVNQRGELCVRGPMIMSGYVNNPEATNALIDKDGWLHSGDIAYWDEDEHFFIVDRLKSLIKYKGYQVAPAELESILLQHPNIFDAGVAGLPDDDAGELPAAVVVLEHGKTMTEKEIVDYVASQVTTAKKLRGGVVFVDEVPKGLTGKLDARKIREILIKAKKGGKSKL
Sequence of Thyrotropin receptor (Homo sapiens) (P16473 whole entry, looked up): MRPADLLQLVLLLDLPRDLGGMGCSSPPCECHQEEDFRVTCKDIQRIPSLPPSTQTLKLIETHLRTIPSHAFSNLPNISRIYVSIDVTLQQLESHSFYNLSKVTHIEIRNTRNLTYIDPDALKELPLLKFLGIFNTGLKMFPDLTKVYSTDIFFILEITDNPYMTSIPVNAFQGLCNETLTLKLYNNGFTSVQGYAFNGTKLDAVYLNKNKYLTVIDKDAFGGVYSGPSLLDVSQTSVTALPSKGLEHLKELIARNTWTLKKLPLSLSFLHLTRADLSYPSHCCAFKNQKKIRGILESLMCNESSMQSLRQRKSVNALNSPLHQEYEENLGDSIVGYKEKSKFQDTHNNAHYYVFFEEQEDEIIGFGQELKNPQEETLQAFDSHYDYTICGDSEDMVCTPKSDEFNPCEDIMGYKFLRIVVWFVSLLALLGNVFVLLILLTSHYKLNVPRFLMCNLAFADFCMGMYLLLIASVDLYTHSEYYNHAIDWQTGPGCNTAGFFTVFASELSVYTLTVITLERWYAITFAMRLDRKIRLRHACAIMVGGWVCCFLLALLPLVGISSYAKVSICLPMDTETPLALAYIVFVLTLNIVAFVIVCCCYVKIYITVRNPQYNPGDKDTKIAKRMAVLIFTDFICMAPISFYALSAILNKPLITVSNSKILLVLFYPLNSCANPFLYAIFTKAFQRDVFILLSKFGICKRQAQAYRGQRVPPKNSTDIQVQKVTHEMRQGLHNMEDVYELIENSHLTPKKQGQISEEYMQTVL
Sequence of Nuclear receptor subfamily 1 group I member 3 (Homo sapiens) (Q14994 whole entry, looked up): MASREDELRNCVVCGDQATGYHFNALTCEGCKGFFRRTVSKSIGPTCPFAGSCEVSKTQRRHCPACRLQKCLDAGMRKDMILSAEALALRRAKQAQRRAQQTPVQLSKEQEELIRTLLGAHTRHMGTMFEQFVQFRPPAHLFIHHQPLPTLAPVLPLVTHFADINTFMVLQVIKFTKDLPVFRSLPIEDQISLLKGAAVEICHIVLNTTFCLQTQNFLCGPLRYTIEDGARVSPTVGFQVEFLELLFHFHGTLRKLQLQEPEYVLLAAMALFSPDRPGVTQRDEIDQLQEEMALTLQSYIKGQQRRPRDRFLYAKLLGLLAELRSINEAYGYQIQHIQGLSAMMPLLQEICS

SMILES	Potency [1]	Potency [2]	Potency [3]	Potency [4]	Potency [5]	Potency [6]	Potency [7]	outcome [8]	Potency [9]	Potency [10]	Potency [11]	Potency [12]	Potency [13]	Potency [14]	Potency [15]	Potency [16]	Potency [17]	Potency [18]
CC1(C)S[C@@H]2[C@H](NC(=O)C(c3ccccc3)S(=O)(=O)O)C(=O)N2[C@H]1C(=O)O (some centres not stated)	inactive	inactive	inactive	inactive	inactive	inactive	inactive	inactive	inactive	inactive	inactive	inactive	–	–	–	–	–	–
O=C(/C=C/c1ccc(O)c(O)c1)O[C@@H]1C[C@@](OC(=O)/C=C/c2ccc(O)c(O)c2)(C(=O)O)C[C@@H](O)[C@@H]1O	inactive	inactive	inactive	inactive	–	inactive	–	inactive	inactive	inactive	inactive	inactive	inactive	–	–	–	–	–
CCCCCCCCCCC(=O)O	inactive	57.1 µM (active)	inactive	inactive	inactive	inactive	inactive	inactive	inactive	inactive	inactive	inactive	inactive	–	–	–	–	–
CC(C)c1nc(CN(C)C(=O)N[C@H](C(=O)N[C@@H](Cc2ccccc2)C[C@H](O)[C@H](Cc2ccccc2)NC(=O)OCc2cncs2)C(C)C)cs1	13.3 µM (active)	inactive	–	–	–	9.52 µM (active)	inactive	inactive	–	inactive	21.3 µM (active)	inactive	inactive	inactive	inactive	23.7 µM (active)	inactive	21.1 µM (active)
C[C@]1(Cn2ccnn2)[C@H](C(=O)O)N2C(=O)C[C@H]2S1(=O)=O	inactive	inactive	inactive	inactive	–	–	inactive	inactive	inactive	inactive	inactive	inactive	inactive	–	–	–	–	–
CCn1cc(C(=O)O)c(=O)c2cc(F)c(N3CCNCC3)cc21	inactive	inactive	inactive	inactive	inactive	–	inactive	–	–	inactive	inactive	inactive	inactive	–	–	–	–	–
CO[C@]1(NC(=O)CSC(F)F)C(=O)N2C(C(=O)O)=C(CSc3nnnn3CCO)CO[C@H]21	inactive	inactive	inactive	inactive	inactive	inactive	inactive	inactive	–	inactive	inactive	inactive	inactive	–	–	–	–	–
COC(=O)CS	inactive	inactive	inactive	inactive	inactive	inactive	–	inactive	–	inactive	inactive	inactive	inactive	–	–	–	–	–
CCCCCCCCOc1ccc(C(=O)O)cc1	inactive	31.4 µM (active)	inactive	inactive	inactive	inactive	inactive	inactive	inactive	inactive	inactive	inactive	inactive	–	–	–	–	–
CC1=C(CC=O)C(C)(C)CCC1	inactive	inactive	inactive	inactive	inactive	inactive	inactive	–	–	inactive	inactive	inactive	–	–	–	–	–	–
